This note sets out measurements from PubChem BioAssay.

Molecules are shown by their SMILES. A number with no mark means an inactive call. Calls of active or inactive are those of the source.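 Rule for the calls, unless noted: active = compound raises insulin release from rat beta cells at 5 mM glucose, no numeric limit stated; inactive = the rest.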

Assay [1] is described as follows: stimulators of insulin release from INS-1E, primary screen, cell-based, 5 mM glucose, NPC library (AID 1117329). As to conditions: rat INS-1E insulin secretion, at 10 µM, hits give high values.
The nature of assay [2]: growth inhibition of GSK3B-pretreated HCT116 cells – cell-based, CellTiter-Glo, 0.2 to 20 µM (AID 1117336;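 active = compounds lowering colon cancer cell viability after pretreatment blocking the GSK3B kinase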). As to conditions: HCT116 viability after GSK3B inhibitor, at 20 µM, hits give high values. (In general: In ATP-based viability assays light output follows the ATP content of the culture.)
Assay [3] in a line: inhibition of endothelial tube formation, primary screen, imaging, VEGF stimulated, CD31 staining, tube area, NPC library (AID 1117340;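 active = compound that reduces growth-factor-driven endothelial tube area in a mixed cell culture, no cutoff stated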). To be noted: VEGF-stimulated ADSC/ECFC co-culture, at 10 µM, hits give high values.
Assay [4] is described as follows: GLP1 release stimulators, primary, NCI-H716, NPC library (AID 1117341;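 active = compound raises GLP1 secretion from the human gut endocrine cells, with no numeric limit stated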). To be noted: NCI-H716 cells, at 10 µM, hits give high values.
Assay [5] can be described thus: HCT116 colon cancer cell growth inhibition, primary screen, CellTiter-Glo luminescence, NPC library (AID 1117342;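 active = compounds that lower survival of HCT116 colon cancer cells in the luminescence readout, no numeric limit stated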). As to conditions: at 20 µM (top of the series).
The nature of assay [6]: reduced SW480 viability measured with CellTiter-Glo, NPC library, primary (AID 1117343;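 active = compounds that lower viability of the colon cancer cells in the luminescence readout, with no numeric limit stated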). To be noted: CellTiter-Glo luminescence; at 20 µM (top of the series).
Assay [7] can be described thus: NPC library primary testing for decreased DLD-1 cell viability via CellTiter-Glo (AID 1117346;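 active = compounds that lower survival of DLD-1 colon cancer cells in the luminescence readout, no cutoff given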). As to conditions: DLD-1 viability, CellTiter-Glo luminescence; at 20 µM (top of the series).
In assay [8] the target is 6-phosphogluconate dehydrogenase, decarboxylating (Homo sapiens) (UniProt P52209). As to the kind of experiment: inhibition of human phosphogluconate dehydrogenase – biochemical, recombinant enzyme, NADPH absorbance, primary screen (AID 1159550;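 active = at least 20% inhibition of 6-phosphogluconate dehydrogenase activity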). As to conditions: recombinant 6PGD, NADPH absorbance 341 nm; at 10 µM; hits give high values.
6-phosphogluconate dehydrogenase, decarboxylating (Homo sapiens), sequence (P52209 whole entry, looked up): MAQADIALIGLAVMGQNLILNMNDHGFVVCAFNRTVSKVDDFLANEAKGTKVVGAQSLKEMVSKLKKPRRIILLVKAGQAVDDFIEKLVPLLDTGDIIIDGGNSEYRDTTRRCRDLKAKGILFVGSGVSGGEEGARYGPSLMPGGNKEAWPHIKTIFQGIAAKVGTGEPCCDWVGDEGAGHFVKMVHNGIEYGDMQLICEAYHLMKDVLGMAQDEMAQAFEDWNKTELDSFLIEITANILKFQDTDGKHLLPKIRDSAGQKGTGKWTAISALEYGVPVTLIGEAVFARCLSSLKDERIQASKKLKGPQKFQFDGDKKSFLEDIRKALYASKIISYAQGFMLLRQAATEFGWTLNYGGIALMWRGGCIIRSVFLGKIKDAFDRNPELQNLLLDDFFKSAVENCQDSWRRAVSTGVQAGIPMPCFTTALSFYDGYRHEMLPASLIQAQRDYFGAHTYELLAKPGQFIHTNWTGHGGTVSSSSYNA

As a reminder, the inhibition is the relative decrease from the control value, in per cent. For `CC(=O)OCC(=O)[C@@]1(O)[C@H](OC(C)=O)C[C@H]2[C@@H]3CCC4=CC(=O)C=C[C@]4(C)[C@@]3(F)[C@@H](O)C[C@@]21C`, the insulin secretion stimulation in assay [1] was 2.1%. In assay [2], the viability decrease is -9%. The tube area decrease in assay [3] is -8.6%. Moreover, the GLP1 secretion stimulation in assay [4] was 2.4%. Further, the inhibition of viability in assay [5] was -8.2%. Further, the viability decrease (inhibition) in assay [6] was 18.4%; in assay [7], -14.1%. In addition, in assay [8], the inhibition is 14.6%.

On to `CCCCC(=O)O[C@]1(C(=O)CO)[C@@H](C)C[C@H]2[C@@H]3CCC4=CC(=O)C=C[C@]4(C)[C@@]3(F)[C@@H](O)C[C@@]21C`, for which the insulin secretion stimulation in assay [1] was -4.4%. In addition, the viability decrease in assay [2] is -106%. In addition, the tube area decrease in assay [3] was 2.4%. Also, the GLP1 secretion stimulation in assay [4] is 8.1%. Also, the inhibition of viability in assay [5] was 12.9%. For the same compound, the viability decrease (inhibition) in assay [6] is -0.4%; in assay [7], 11%. The inhibition in assay [8] was -3.61%.

Turning to `C[N+]1(CCCCC[N+]2(C)CCCC2)CCCC1`, the insulin secretion stimulation in assay [1] was 2.5%. In assay [2], the viability decrease was -7%. Further, the tube area decrease in assay [3] is -11.3%. For the same compound, in assay [4], the GLP1 secretion stimulation was -1.6%. Also, the inhibition of viability in assay [5] was -2.5%. Moreover, the viability decrease (inhibition) in assay [6] was -8.4%; in assay [7], 6.3%. Also, the inhibition in assay [8] is 10.2%.

Regarding `CCO/C([O-])=N/c1c[n+](N2CCOCC2)no1`, the insulin secretion stimulation in assay [1] is 0.9%. The viability decrease in assay [2] was 22.3%. In assay [3], the tube area decrease was 2.4%. Moreover, the GLP1 secretion stimulation in assay [4] is -0.5%. The inhibition of viability in assay [5] was 8.63%. For the same compound, the viability decrease (inhibition) in assay [6] is 43.4%; in assay [7], -1.5%. In addition, the inhibition in assay [8] was 16.2%.

Take `CC1=C(C(=O)O)N2C(=O)[C@@H](NC(=O)[C@H](N)C3=CCC=CC3)[C@H]2SC1`: in assay [1], the insulin secretion stimulation was 0.35%. Moreover, the viability decrease in assay [2] is 47.6%. For the same compound, the tube area decrease in assay [3] is 0.9%. The GLP1 secretion stimulation in assay [4] is 1.6%. Further, the inhibition of viability in assay [5] is 44%. The viability decrease (inhibition) was 34.9% in assay [6] and 16.5% in assay [7]. Moreover, the inhibition in assay [8] is 12.9%.

Take `CO/N=C1\CN(c2nc3c(cc2F)c(=O)c(C(=O)O)cn3C2CC2)CC1CN` (stereo unspecified): the insulin secretion stimulation in assay [1] is 3%. In assay [2], the viability decrease is -23.6%. Besides, in assay [3], the tube area decrease was -6.9%. Besides, the GLP1 secretion stimulation in assay [4] is 1.1%. The inhibition of viability in assay [5] was -15%. In addition, the viability decrease (inhibition) in assay [6] is -14.7%; in assay [7], -7.2%. Also, in assay [8], the inhibition was 2.88%.

With `CC1(C)OC(=O)NC1=O`, the insulin secretion stimulation in assay [1] is 0.6%. Moreover, in assay [2], the viability decrease was -28.6%. In addition, in assay [3], the tube area decrease was 2.9%. The GLP1 secretion stimulation in assay [4] was -6.6%. In addition, the inhibition of viability in assay [5] is 17.4%. Besides, the viability decrease (inhibition) in assay [6] is 11.1% (active); in assay [7], -3.2%. The inhibition in assay [8] is 10.2%.

`CC(=O)Nc1cccc(O)c1`: in assay [1], the insulin secretion stimulation was 1.1%. Also, the viability decrease in assay [2] is -1.55%. For the same compound, in assay [3], the tube area decrease was -19.6%. In addition, the GLP1 secretion stimulation in assay [4] is -0.3%. Also, the inhibition of viability in assay [5] is -14.5%. Moreover, the figures for the viability decrease (inhibition) in assay [6] and in assay [7] were 32.8% and 4.35%, respectively. In assay [8], the inhibition was 11.9%.

As to `CC(=O)Oc1ccc(C(c2ccc(OC(C)=O)cc2)c2ccccn2)cc1`, in assay [1], the insulin secretion stimulation was 2.65%. Besides, the viability decrease in assay [2] was 41.4%. Also, in assay [3], the tube area decrease is 15.6%. The GLP1 secretion stimulation in assay [4] is 5.8%. Besides, the inhibition of viability in assay [5] was 67.8% (active). Moreover, the viability decrease (inhibition) in assay [6] is -6%; in assay [7] it was 53.5% (active). Also, the inhibition in assay [8] is 4.53%.

As to `O=C1NCC2(CCN(CCc3ccccc3)CC2)O1`, in assay [1], the insulin secretion stimulation is -0.9%. Moreover, the viability decrease in assay [2] was 1.6%. In assay [3], the tube area decrease was 18.6%. Besides, the GLP1 secretion stimulation in assay [4] was 0%. Moreover, the inhibition of viability in assay [5] is 8.9%. Further, the viability decrease (inhibition) in assay [6] was 48%; in assay [7], -32.8%. The inhibition in assay [8] was 13.7%.

Regarding `COc1ccnc(CS(=O)c2nc3ccc(OC(F)F)cc3[nH]2)c1OC` (stereo unspecified), the insulin secretion stimulation in assay [1] is 1.2%. In assay [2], the viability decrease was 20.6%. The tube area decrease in assay [3] was -16.8%. Also, the GLP1 secretion stimulation in assay [4] is -0.9%. The inhibition of viability in assay [5] was 5.27%. Besides, the values for the viability decrease (inhibition) in assay [6] and in assay [7] were -0.2% and -5.4%, respectively. For the same compound, the inhibition in assay [8] was 11.1%.

As for `C=C1c2cccc(O)c2C(O)=C2C(=O)[C@]3(O)C(O)=C(C(N)=O)C(=O)[C@@H](N(C)C)[C@@H]3[C@@H](O)[C@H]12`, the insulin secretion stimulation in assay [1] is -1.8%. For the same compound, the viability decrease in assay [2] was -253%. Also, the tube area decrease in assay [3] is 9.7%. Besides, the GLP1 secretion stimulation in assay [4] is 0.4%. For the same compound, the inhibition of viability in assay [5] was -0.33%. Besides, the figures for the viability decrease (inhibition) in assay [6] and in assay [7] were -1.7% and 58.4% (active), respectively. Further, the inhibition in assay [8] was 13.8%.
